# Test system: T1, ADCK3
# T1 construct: gene CABC1
# Conditions: Compound Concentration (nM):1000
# 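Further: KINOMEscan scanMAX binding as percent activity remaining versus control; lower means stronger binding.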
row,Structure (SMILES),Percent Control
1,NS(=O)(=O)c1ccc(N/N=C2\C(=O)Nc3ccc(C(=O)NCc4ccncc4)cc32)cc1 [GW300657X],87%
2,Cl.O=C(O[C@H]1CN[C@H](C#Cc2cc3ncnc(Nc4ccc5c(cnn5Cc5ccccc5)c4)c3s2)C1)N1CCOCC1 [GSK200398A],100%
3,Cl.O=S1CCN(Cc2ccc(-c3ccc4ncnc(Nc5ccc(OCc6ccccc6)c(F)c5)c4c3)o2)CC1 [GW576924A],100%
4,Cl.c1ccc(Cc2nc3ccc(Nc4ncnc5ccccc45)cc3[nH]2)cc1 [GR269666A],100%
5,COc1cccc(-c2c[nH]c3c(N/N=C/c4ccncc4)ncnc23)c1 [GW814408X],100%
6,Cl.O=C(Nc1ccc(Oc2ccc3[nH]c(NC(=O)c4ccccc4)nc3c2)cc1)Nc1cc(C(F)(F)F)ccc1F [GW709042A],100%
7,CCn1c(-c2nonc2N)nc2c(C#CC(C)(C)O)nc(OCCNC)cc21.Cl [GSK949675],100%
8,CN(C)c1cc2c(Nc3ccc4c(cnn4Cc4ccccc4)c3)ncnc2cn1 [GW282974X],98%
9,C[C@@H](Oc1cc(-n2cnc3ccc(OC4CCN(C)CC4)cc32)sc1C(N)=O)c1ccccc1Cl [GSK579289A],97%
10,CCc1ccc(Oc2nccc(-c3c(-c4ccc(F)cc4)ncn3C3CCNCC3)n2)cc1 [SB-242719],100%
11,NS(=O)(=O)c1ccc(N/N=C2\C(=O)Nc3ccc(-c4cnco4)cc32)cc1 [GW276655],100%
12,COc1cc(C)c(N(C)C(=O)CN(C)C)cc1Nc1nc(Nc2cccc(F)c2C(N)=O)c2cc[nH]c2n1 [GSK2219385],80%
13,COc1ccc2[nH]c3c4[nH]c5ccc(OC)cc5c4c4c(c3c2c1)C(=O)NC4=O [GW296115X],100%
14,COc1cc(C=NNc2ncnc3c2cnn3-c2ccccc2)ccc1O [GW513184X],95%
15,NS(=O)(=O)c1ccc(N/N=C2\C(=O)Nc3ccc(Cl)cc32)cc1 [GW280670X],100%
16,COc1cc(N2CCN(C(C)C)CC2)ccc1Nc1nc(Nc2ccc(F)cc2C(=O)NC[C@@H](O)CO)c2cc[nH]c2n1 [GSK1392956A],94%
17,Cc1cc(O)cc(C)c1/C=C/c1cncc(C(N)=O)c1 [GW435821X],100%
18,COC(=O)Nc1nc2ccc(Oc3ccc(NC(=O)Nc4cc(C(F)(F)F)ccc4F)cc3)cc2s1.Cl [GW693917A],100%
19,CC(C)COC(=O)c1ccc2c(c1)/C(=C/Nc1ccc(S(N)(=O)=O)cc1)C(=O)N2 [GW416981X],100%
20,CCS(=O)(=O)c1ccc(OC)c(Nc2ncc(-c3cccc(OC)c3)o2)c1 [GW580509X],100%
21,COc1cccc(-n2ncc3c(N/N=C/c4ccncc4)ncnc32)c1 [GW784752X],100%
22,COc1ccc2c(-c3ccnc(Nc4cccc(OC(F)(F)F)c4)n3)cnn2n1 [GW810372X],100%
23,O=C1Nc2ccc(C(=O)c3ccco3)cc2C1=Cc1cc(Cl)c(O)c(Cl)c1 [GW406108X],90%
24,NS(=O)(=O)c1ccc(Nc2ncc(-c3ccccc3)o2)cc1 [GW572399X],100%
25,COc1cc2ncn(-c3cc(O[C@H](C)c4ccccc4Cl)c(C(N)=O)s3)c2cc1OC [GSK237701A],100%
26,Nc1ncnc2occ(-c3ccc(NC(=O)Nc4cc(C(F)(F)F)ccc4F)cc3)c12 [GW770249X],100%
27,NS(=O)(=O)c1ccc(N/N=C2\C(=O)Nc3ccc(C(=O)NCCc4c[nH]cn4)cc32)cc1 [GW300660X],100%

# Test system: ADCK4
# Conditions: Compound Concentration (nM):1000
row,Structure (SMILES),Percent Control
1,Cl.O=C(Nc1ccc(Oc2ccc3[nH]c(NC(=O)c4ccco4)nc3c2)cc1)Nc1cc(C(F)(F)F)ccc1F [GW683134A],100%
2,O=C(Nc1n[nH]c2nc(-c3ccc(O)cc3)c(Br)cc12)C1CC1 [SB-725317],100%
3,COc1cc2ncnc(Nc3ccc4c(cnn4Cc4ccccc4)c3)c2cc1OC.Cl [GW282449A],100%
4,CN(C)CCNC(=O)Nc1ccc(N(C)c2ccnc(Nc3ccc(CS(C)(=O)=O)cc3)n2)cc1.Cl [GW830900A],79%
5,CC1=C(C(=O)Nc2ccc3[nH]ncc3c2)C(c2ccc(Cl)c(Cl)c2)CC(=O)N1 (stereo not shown) [GSK299115A],92%
6,COc1ccc(COc2ccc(Cc3cnc(N)nc3N)cc2OC)cc1 [GW632580X],100%
7,CCS(=O)(=O)c1ccc(OC)c(Nc2ncc(-c3cccc(F)c3)o2)c1 [GW621970X],100%
8,COc1cc(/C=N/Nc2ncnc3[nH]ncc23)ccc1O [GW578748X],100%
9,C/C(Nc1ccc(S(N)(=O)=O)cc1)=C1/C(=O)Nc2ccccc21 [GW335962X],100%
10,CN1CCN(C(=O)c2ccc(NC(=O)Nc3ccc(N(C)c4ccnc(Nc5ccc(CS(C)(=O)=O)cc5)n4)cc3)cc2)CC1.Cl [GW830263A],47%
11,CC1=C(C(=O)Nc2ccc3[nH]ncc3c2)C(c2ccc3ccccc3c2)CC(=O)N1 (stereo not shown) [GSK270822A],100%
12,COc1ccc2cc(-c3c(-c4ccncc4)nc(-c4ccc(S(C)(=O)=O)cc4C)n3C)ccc2c1 [SB-633825],80%
13,COc1ccccc1-c1cc(/C=C2\C(=O)Nc3ncc(Br)cc32)cc(Br)c1O [GW442130X],100%
14,NS(=O)(=O)c1ccc(N/N=C2\C(=O)Nc3ccc(C(=O)NCc4ccncc4)cc32)cc1 [GW300657X],100%
15,Cl.O=C(O[C@H]1CN[C@H](C#Cc2cc3ncnc(Nc4ccc5c(cnn5Cc5ccccc5)c4)c3s2)C1)N1CCOCC1 [GSK200398A],100%
16,Cl.O=S1CCN(Cc2ccc(-c3ccc4ncnc(Nc5ccc(OCc6ccccc6)c(F)c5)c4c3)o2)CC1 [GW576924A],100%
17,Cl.c1ccc(Cc2nc3ccc(Nc4ncnc5ccccc45)cc3[nH]2)cc1 [GR269666A],100%
18,COc1cccc(-c2c[nH]c3c(N/N=C/c4ccncc4)ncnc23)c1 [GW814408X],36%
19,Cl.O=C(Nc1ccc(Oc2ccc3[nH]c(NC(=O)c4ccccc4)nc3c2)cc1)Nc1cc(C(F)(F)F)ccc1F [GW709042A],100%
20,CCn1c(-c2nonc2N)nc2c(C#CC(C)(C)O)nc(OCCNC)cc21.Cl [GSK949675],100%

row,Structure (SMILES),Percent Control
1,CN(C)c1cc2c(Nc3ccc4c(cnn4Cc4ccccc4)c3)ncnc2cn1 [GW282974X],100%
2,C[C@@H](Oc1cc(-n2cnc3ccc(OC4CCN(C)CC4)cc32)sc1C(N)=O)c1ccccc1Cl [GSK579289A],20%
3,CCc1ccc(Oc2nccc(-c3c(-c4ccc(F)cc4)ncn3C3CCNCC3)n2)cc1 [SB-242719],100%
4,NS(=O)(=O)c1ccc(N/N=C2\C(=O)Nc3ccc(-c4cnco4)cc32)cc1 [GW276655],100%
5,COc1cc(C)c(N(C)C(=O)CN(C)C)cc1Nc1nc(Nc2cccc(F)c2C(N)=O)c2cc[nH]c2n1 [GSK2219385],100%
6,COc1ccc2[nH]c3c4[nH]c5ccc(OC)cc5c4c4c(c3c2c1)C(=O)NC4=O [GW296115X],75%
7,COc1cc(C=NNc2ncnc3c2cnn3-c2ccccc2)ccc1O [GW513184X],0%
8,NS(=O)(=O)c1ccc(N/N=C2\C(=O)Nc3ccc(Cl)cc32)cc1 [GW280670X],100%
9,COc1cc(N2CCN(C(C)C)CC2)ccc1Nc1nc(Nc2ccc(F)cc2C(=O)NC[C@@H](O)CO)c2cc[nH]c2n1 [GSK1392956A],100%
10,Cc1cc(O)cc(C)c1/C=C/c1cncc(C(N)=O)c1 [GW435821X],100%
11,COC(=O)Nc1nc2ccc(Oc3ccc(NC(=O)Nc4cc(C(F)(F)F)ccc4F)cc3)cc2s1.Cl [GW693917A],75%
12,CC(C)COC(=O)c1ccc2c(c1)/C(=C/Nc1ccc(S(N)(=O)=O)cc1)C(=O)N2 [GW416981X],100%
13,CCS(=O)(=O)c1ccc(OC)c(Nc2ncc(-c3cccc(OC)c3)o2)c1 [GW580509X],100%
14,COc1cccc(-n2ncc3c(N/N=C/c4ccncc4)ncnc32)c1 [GW784752X],31%
15,COc1ccc2c(-c3ccnc(Nc4cccc(OC(F)(F)F)c4)n3)cnn2n1 [GW810372X],100%
16,O=C1Nc2ccc(C(=O)c3ccco3)cc2C1=Cc1cc(Cl)c(O)c(Cl)c1 [GW406108X],99%
17,NS(=O)(=O)c1ccc(Nc2ncc(-c3ccccc3)o2)cc1 [GW572399X],100%
18,COc1cc2ncn(-c3cc(O[C@H](C)c4ccccc4Cl)c(C(N)=O)s3)c2cc1OC [GSK237701A],83%
19,Nc1ncnc2occ(-c3ccc(NC(=O)Nc4cc(C(F)(F)F)ccc4F)cc3)c12 [GW770249X],100%
20,NS(=O)(=O)c1ccc(N/N=C2\C(=O)Nc3ccc(C(=O)NCCc4c[nH]cn4)cc32)cc1 [GW300660X],100%

# Source: article PMC7826789 (International Journal of Molecular Sciences, 2021)
